Values without a mark were called inactive.

We go through one compound from the supplement of paper PMC11732987, “Enantioselective OTUD7B fragment discovery through chemoproteomics screening and high-throughput optimisation” (Communications Chemistry, 2025).

Holding throughout (assay): log2 ratio of Biotin-Ahx-Ub-VS probe labelling (fragment/DMSO); higher = less target engagement (more negative = stronger competition), active = hit call of the paper (q ≤ 0.05, log2 ratio ≤ -1)
Holding throughout (conditions): compound concentration: 200 uM; treatment time: 3 h

One test deals with T1, USP19 (UniProt O94966).
T1 sequence (whole entry): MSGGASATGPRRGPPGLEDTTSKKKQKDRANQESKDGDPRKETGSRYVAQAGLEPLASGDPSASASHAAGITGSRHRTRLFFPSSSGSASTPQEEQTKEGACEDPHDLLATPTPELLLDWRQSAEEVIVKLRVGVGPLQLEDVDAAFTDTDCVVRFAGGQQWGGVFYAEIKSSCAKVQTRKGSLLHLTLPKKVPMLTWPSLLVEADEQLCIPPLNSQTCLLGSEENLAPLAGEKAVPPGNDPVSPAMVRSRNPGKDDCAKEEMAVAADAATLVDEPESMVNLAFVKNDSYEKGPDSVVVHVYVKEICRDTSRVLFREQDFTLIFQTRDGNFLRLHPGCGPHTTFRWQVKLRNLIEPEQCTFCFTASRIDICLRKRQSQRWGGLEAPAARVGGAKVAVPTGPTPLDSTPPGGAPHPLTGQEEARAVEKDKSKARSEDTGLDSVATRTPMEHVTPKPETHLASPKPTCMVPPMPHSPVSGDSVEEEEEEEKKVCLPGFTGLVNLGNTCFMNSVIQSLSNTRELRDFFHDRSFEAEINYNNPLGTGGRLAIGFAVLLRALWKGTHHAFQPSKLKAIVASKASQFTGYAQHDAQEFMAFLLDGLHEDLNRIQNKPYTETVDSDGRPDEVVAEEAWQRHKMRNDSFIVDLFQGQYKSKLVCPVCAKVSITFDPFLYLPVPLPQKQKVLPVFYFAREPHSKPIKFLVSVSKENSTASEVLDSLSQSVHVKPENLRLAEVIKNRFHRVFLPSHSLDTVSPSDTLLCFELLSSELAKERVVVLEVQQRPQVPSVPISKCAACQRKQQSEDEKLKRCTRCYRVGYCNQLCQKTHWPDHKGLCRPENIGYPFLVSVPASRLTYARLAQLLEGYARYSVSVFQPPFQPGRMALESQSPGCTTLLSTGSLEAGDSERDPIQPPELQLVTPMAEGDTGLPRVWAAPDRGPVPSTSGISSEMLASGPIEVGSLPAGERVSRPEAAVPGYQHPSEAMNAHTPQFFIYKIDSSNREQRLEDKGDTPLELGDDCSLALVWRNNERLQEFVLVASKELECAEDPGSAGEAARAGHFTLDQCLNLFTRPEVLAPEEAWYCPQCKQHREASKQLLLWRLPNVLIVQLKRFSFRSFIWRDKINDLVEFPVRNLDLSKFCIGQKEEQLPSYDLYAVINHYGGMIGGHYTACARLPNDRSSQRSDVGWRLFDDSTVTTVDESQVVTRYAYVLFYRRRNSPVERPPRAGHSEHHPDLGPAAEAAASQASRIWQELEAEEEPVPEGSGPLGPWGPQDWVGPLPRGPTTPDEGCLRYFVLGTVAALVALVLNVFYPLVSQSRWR
Summed up:
(§1)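 Triplicate samples of HEK293T lysate, 495 µg each, received fragment at 200 µM or vehicle for 3 h, followed by Biotin-Ahx-Ub-VS (0.5 µM final) for 1 h. After NeutrAvidin enrichment of labelled DUBs and LysC/trypsin digestion, peptides were run by diaPASEF LC-MS/MS. The values are average log2 fragment/vehicle ratios from global-median-normalised Spectronaut label-free quantities, tested by unpaired t-test on proteins having ≥2 unique peptides.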

For another test, the target named is USP24 (UniProt Q9UPU5). Summed up: as §1
The next test concerns the target T2, USP25 (UniProt Q9UHP3).
T2 sequence (whole entry): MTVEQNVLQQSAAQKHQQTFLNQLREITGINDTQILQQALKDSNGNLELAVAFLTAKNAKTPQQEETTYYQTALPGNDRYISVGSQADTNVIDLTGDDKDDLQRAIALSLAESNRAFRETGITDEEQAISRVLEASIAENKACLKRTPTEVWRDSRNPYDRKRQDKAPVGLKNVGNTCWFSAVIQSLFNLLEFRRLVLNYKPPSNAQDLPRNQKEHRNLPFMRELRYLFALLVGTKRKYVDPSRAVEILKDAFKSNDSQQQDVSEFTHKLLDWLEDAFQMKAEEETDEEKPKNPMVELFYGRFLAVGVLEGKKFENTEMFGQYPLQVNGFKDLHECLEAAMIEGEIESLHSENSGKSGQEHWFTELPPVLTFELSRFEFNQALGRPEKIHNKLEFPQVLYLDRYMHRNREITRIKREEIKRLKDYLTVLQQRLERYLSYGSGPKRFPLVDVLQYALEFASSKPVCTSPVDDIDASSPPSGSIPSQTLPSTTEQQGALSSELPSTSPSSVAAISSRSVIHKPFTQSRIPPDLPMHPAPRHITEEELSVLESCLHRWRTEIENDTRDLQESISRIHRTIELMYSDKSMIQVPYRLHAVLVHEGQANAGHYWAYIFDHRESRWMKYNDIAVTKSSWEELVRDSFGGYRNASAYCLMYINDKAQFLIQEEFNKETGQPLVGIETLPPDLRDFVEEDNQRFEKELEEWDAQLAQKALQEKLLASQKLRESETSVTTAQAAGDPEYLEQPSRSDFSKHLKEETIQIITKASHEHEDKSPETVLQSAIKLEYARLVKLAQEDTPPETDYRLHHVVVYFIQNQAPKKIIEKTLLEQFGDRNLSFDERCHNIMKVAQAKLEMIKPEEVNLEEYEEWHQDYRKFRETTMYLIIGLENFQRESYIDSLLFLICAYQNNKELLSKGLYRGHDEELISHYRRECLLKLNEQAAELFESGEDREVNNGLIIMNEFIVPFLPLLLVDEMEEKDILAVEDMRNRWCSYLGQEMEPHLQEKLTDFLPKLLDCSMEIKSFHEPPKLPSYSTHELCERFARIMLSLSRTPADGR
In outline:
as §1

The next test deals with T3, USP28 (UniProt Q96RU2).
T3 sequence (whole entry): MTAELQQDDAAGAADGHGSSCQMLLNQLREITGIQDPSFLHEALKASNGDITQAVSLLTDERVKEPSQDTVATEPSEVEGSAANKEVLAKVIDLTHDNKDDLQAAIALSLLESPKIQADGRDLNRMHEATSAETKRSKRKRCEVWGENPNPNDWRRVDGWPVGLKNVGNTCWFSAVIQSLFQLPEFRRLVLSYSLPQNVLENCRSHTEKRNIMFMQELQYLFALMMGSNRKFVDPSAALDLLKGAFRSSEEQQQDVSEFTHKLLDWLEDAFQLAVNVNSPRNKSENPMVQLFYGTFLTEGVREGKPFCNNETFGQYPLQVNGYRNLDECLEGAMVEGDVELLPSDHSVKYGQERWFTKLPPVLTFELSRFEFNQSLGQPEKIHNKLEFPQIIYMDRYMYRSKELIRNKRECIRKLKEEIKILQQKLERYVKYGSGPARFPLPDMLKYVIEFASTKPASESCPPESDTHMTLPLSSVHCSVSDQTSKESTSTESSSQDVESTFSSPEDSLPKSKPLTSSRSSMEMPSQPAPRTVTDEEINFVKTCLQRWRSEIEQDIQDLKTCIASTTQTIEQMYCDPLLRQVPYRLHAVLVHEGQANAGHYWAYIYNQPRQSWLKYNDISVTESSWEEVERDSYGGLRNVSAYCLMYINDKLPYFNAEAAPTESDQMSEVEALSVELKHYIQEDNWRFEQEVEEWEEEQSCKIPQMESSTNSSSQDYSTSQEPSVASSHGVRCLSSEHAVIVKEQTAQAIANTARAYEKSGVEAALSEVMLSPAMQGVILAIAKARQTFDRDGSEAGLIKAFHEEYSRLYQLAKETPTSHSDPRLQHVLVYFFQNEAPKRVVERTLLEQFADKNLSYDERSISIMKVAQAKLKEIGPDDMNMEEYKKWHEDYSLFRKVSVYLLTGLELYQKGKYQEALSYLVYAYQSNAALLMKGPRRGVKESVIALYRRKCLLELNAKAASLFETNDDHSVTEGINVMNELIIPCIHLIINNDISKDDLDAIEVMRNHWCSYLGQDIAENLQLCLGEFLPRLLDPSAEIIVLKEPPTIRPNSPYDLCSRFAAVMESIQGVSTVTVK
In outline:
as §1

Chain of USP24 (Q9UPU5 whole entry): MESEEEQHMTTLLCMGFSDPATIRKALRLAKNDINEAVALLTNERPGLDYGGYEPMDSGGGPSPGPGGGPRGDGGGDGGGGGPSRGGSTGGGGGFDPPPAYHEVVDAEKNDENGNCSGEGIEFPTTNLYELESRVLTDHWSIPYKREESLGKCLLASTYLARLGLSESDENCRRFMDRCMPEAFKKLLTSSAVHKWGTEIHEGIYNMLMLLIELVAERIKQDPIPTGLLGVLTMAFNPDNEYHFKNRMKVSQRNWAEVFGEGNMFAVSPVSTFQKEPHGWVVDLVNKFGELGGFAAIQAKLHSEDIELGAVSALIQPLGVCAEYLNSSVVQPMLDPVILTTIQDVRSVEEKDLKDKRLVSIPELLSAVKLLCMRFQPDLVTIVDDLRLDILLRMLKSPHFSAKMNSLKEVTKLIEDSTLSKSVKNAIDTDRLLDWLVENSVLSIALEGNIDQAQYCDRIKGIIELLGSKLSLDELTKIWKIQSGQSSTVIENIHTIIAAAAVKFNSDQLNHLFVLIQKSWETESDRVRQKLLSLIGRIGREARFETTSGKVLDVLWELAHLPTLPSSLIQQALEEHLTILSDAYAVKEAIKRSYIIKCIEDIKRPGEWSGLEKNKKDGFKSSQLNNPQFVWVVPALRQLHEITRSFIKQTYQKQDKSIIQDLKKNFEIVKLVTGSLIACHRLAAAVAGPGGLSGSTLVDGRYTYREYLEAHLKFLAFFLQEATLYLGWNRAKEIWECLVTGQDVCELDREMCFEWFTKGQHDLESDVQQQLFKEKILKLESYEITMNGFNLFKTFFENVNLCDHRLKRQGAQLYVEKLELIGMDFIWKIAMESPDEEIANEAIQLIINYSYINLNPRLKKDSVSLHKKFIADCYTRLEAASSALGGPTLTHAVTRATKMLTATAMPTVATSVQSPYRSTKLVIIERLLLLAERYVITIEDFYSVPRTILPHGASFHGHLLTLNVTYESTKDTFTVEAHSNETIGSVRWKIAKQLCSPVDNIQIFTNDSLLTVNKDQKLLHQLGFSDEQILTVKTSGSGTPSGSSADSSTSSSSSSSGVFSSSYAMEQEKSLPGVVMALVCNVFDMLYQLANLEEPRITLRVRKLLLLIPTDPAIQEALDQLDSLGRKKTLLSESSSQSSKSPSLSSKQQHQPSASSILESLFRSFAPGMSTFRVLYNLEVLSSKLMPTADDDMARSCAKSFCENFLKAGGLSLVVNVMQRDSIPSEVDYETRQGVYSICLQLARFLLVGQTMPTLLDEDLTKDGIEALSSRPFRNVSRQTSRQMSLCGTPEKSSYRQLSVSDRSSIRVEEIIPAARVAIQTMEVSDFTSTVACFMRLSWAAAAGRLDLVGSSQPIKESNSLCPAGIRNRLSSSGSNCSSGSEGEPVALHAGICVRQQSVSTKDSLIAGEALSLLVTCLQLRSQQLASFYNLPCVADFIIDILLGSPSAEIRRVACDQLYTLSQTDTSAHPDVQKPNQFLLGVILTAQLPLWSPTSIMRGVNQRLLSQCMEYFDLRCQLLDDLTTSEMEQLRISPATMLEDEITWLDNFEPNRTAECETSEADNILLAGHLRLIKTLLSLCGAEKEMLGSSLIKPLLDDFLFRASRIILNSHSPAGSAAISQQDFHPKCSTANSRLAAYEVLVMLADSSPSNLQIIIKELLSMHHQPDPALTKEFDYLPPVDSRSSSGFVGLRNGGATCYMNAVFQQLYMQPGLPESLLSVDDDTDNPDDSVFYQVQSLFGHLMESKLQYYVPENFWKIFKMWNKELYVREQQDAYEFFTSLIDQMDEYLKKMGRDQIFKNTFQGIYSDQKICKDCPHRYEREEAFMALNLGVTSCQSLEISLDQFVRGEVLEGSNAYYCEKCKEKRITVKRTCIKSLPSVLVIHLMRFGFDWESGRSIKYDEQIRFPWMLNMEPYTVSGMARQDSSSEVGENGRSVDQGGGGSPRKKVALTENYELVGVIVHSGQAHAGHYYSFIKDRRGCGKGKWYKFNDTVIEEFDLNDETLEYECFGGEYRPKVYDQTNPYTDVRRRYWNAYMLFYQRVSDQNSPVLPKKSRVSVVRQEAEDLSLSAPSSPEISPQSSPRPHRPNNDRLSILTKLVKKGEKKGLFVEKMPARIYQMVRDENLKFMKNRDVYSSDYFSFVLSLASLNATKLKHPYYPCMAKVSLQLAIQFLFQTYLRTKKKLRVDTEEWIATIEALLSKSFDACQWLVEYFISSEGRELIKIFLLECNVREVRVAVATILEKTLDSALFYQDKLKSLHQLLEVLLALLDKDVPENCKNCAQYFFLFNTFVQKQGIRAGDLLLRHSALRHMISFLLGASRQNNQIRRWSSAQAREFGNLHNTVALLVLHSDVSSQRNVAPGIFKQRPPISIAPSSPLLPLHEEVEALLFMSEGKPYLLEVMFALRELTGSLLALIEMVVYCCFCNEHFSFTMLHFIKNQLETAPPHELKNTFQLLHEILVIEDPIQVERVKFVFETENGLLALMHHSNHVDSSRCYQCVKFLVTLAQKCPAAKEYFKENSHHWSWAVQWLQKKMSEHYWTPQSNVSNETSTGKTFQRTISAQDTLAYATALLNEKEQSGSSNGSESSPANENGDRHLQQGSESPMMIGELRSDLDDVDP

Consider `O=C(CCl)Nc1cccc(C(=O)N2CCSCC2)c1`, for which the “log2 ratio of Biotin-Ahx-Ub-VS probe labelling” value is -0.239 with USP19, -0.522 in the test with USP24, -1.17 (active) with USP25 and -0.818 with USP28.
